Screens as filed in PubChem.
The list is not random: actives were taken first. Their share in the collection is about 19%.
DT40 TDP1 no CPT: qHTS for Inhibitors of human tyrosyl-DNA phosphodiesterase 1 (TDP1): qHTS in cells in absence of CPT. Potency, µM (titrated, usually from 46.2 µM), for inactives: at the highest dose activity change, negative = growth inhibition, usual class: inhibitors. DT40 Tdp1-/- hTDP1 cells, no CPT, ATP luminescence, 48 h. 420,000 tested, 15% active; also: potency is read from the fitted curve at half-maximal effect; nearly all actives have a fitted effect of over 55% in size
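Chicken DT40 Tdp1-/- cells complemented with human TDP1, screened without camptothecin (DMSO vehicle only), 400 cells/well. Compounds pin-transferred, cells incubated at 37 °C for at least 48 hr. Growth read as ATP-dependent luminescence (CellTiter-Glo, 30 min at RT).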
HT1080-NT tox: kills 2HG-producing HT-1080-NT fibrosarcoma cells; HT-1080-NT fibrosarcoma viability, CellTiter-Glo ATP luminescence, 48 h; Potency, µM (titrated, usually from 46.1 µM), for the others: top-dose activity, negative = less viability, actives largely listed as cytotoxic; 360,000 tested, 1.6% active; AID 686970;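 also: NT is the 2HG producing partner of a matched IDH1 knockdown line; potency is read from the fitted curve at half-maximal effect; 0% = DMSO-treated cells and -100% = media-only wells without cells; nearly all actives have a fitted effect of over 55% in size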
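HT-1080-NT fibrosarcoma cells (2HG-overproducing), 750 cells/well in RPMI with 5% FBS, dosed after 2 h and incubated 48 h at 37C. CellTiter-Glo luminescence normalized to DMSO and no-cell wells; concentration-response curves fitted and classed.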
TDP1 cell CPT: growth inhibition of DT40 Tdp1-/-;hTDP1 cells with camptothecin (screen for TDP1 inhibitors) | Potency, µM (series often up to 46.2 µM), for inactives: at the highest dose activity change, negative = growth inhibition, most hits filed as inhibitors | 420,000 tested, 12% active | chicken DT40 Tdp1-/-;hTDP1 cells + 20 nM CPT, ATP luminescence, 48 h; also: potency is read from the fitted curve at half-maximal effect; nearly all actives have a fitted effect of over 55% in size
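Chicken DT40 Tdp1-/- cells complemented with human TDP1, 400 cells/well, exposed to compounds plus 20 nM camptothecin for at least 48 h at 37 C; viability read as ATP content by CellTiter-Glo luminescence.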
IL-1B inflam inh: inhibitors of inflammasome signaling (IL-1 beta secretion); activity change, % at 57.5 µM; AID 743279; 360,000 tested, 4.7% active; THP-1 LPS/ATP IL-1B secretion, AlphaLISA, 16 h; hits give low values; in the data active = activity change below about -50%; inconclusive = mostly about -30% to -49%
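THP-1 cells pretreated 1 hr with compounds (up to 57.5 uM final), then stimulated with LPS (250 ng/mL final) plus ATP (1.25 mM final); secreted IL-1B measured by AlphaLISA after 16 hr, decreased signal indicating inhibition.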
HT1080 IDH1KD tx: toxicity to HT-1080 IDH1 knockdown cells (counter line) | 360,000 tested, 2% active | HT-1080 IDH1 knockdown viability, ATP luminescence, 48 h | Potency, µM (top dose mostly 46.1 µM), inactives show top-dose activity, negative = toxicity, most hits filed as cytotoxic;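 also: potency is read from the fitted curve at half-maximal effect; 0% = DMSO wells and -100% = cell-free medium wells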
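Viability of IDH1-knockdown HT-1080 fibrosarcoma cells was assessed by CellTiter-Glo after 48 h at 37 °C with titrated compound; concentration-effect curves were classified by fit quality and response size.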
Active calls of the source: *; i = inactive; ? = inconclusive; . = no result given; [ ] = remark or other dose. Unless noted, calls follow the shape of the dose curve; as a rule, active = well fitted curve in the direction sought with a large enough effect; inconclusive = small, poorly fitted or top-dose-only effect, or another doubt; inactive = no such curve, though single readings can be large; an effect the other way counts as inactive or inconclusive. Unless noted, % is scaled to controls: 0 for no effect and ±100 for the full control effect.

SMILES | DT40 TDP1 no CPT | HT1080-NT tox | TDP1 cell CPT | IL-1B inflam inh | HT1080 IDH1KD tx
Cc1ccccc1N1CCN(C(=O)c2ccccc2NC(=O)C2CC=CCC2C(=O)O)CC1 (configuration not stated) | -24% | -2% | -4% | 24 | 7%[9.24 µM]
Cc1csc(NC(=O)C2CCN(C(=O)c3ccccc3C)CC2)n1 | ? | -8% | -26% | 22 | 1%
CCC1(C)Cc2ccccc2C(Nc2c(C)n(C)n(-c3ccccc3)c2=O)=N1 (configuration not stated) | -4% | 14% | -2% | 6 | 10%
COc1ccc2nc(C)c3c(c2c1)OC(C(C)(Cl)Br)C3 (configuration not stated) | 18µM* | -17% | ? | -13 | -5%
COc1ccccc1N1CCN(C(c2ccccc2)c2nnnn2CCc2ccccc2)CC1 (configuration not stated) | 18µM* | -1% | 18µM* | 0 | -20%
O=C(Nc1cc(=O)[nH]c2nc(-c3ccccc3)nn12)c1ccccc1Cl | 12µM* | 9% | -20% | 38 | -1%
COc1ccc(NC(=O)Nc2c(C)n(C)n(-c3ccccc3)c2=O)cc1OC | 19% | 7% | 14% | i | -4%
CCC1=Nc2cc(C(=O)NC(C)c3ccccc3)ccc2Sc2ccc(Cl)cc21 (configuration not stated) | ? | . | 16µM* | . | .
O=C(NCCN1CCCC1)c1ccc(Cn2c(=S)[nH]c3cc4c(cc3c2=O)OCO4)cc1 | 23µM* | 0% | -29% | 16 | 5%
COc1ccc(OC)c(CN2CCCC(n3cc(C(=O)N4CCCCC4)nn3)C2)c1 (configuration not stated) | -18% | . | 0% | . | .
COc1ccccc1-n1cnc2cc(NCc3cccs3)ccc21 | 0.92µM* | 3.7µM* | 0.73µM* | -8 | 2.1µM*
CCCCCCCCO | 3% | 29% | 8% | 18 | 6%
O=C(OCc1cn([C@H]2CN(CC3CCCCC3)[C@@H](c3ccc(Cl)cc3)C[C@@H]2O)nn1)c1ccccc1 | 16µM* | ? | ? | -5 | ?
CCOC(=O)C1CCN(Cc2ccccc2C(F)(F)F)CC1 | -8% | 3% | -21% | 9 | 2%
Cc1cc(C)cc(NC(=O)C2C3C=CC4(O3)C2C(=O)N(CCN2CCCCC2)C4C(=O)NC2CCCCC2)c1 (configuration not stated) | -23% | 1% | -4% | -11 | -1%
COc1ccc(NS(=O)(=O)c2cccc(NC(=O)c3ccc(Cl)nc3)c2)cc1 | 3.3µM* | 1.6µM* | 1.2µM* | -9 | 6.5µM*
COc1ccc(CN2C(=O)C(CC(=O)NCCN3CCOCC3)CC(C(=O)N3CCOCC3)=C2C)cc1 (configuration not stated) | 2% | 15% | 2% | 29 | 9%
COc1cc(OC)c(N(C)S(=O)(=O)c2cccc(C(=O)OCC(=O)c3c[nH]c4ccccc34)c2)cc1Cl | 23µM* | -20% | ? | 13 | ?
Cc1ccc(/C=C/C(=O)OC(C)C(=O)Nc2ccc(Cl)cn2)o1 (configuration not stated) | 16µM* | 17% | 13µM* | i | 2%
Cc1cccn2c(=O)c(/C=C(\C#N)C(=O)NC3CCS(=O)(=O)C3)c(N3CCC(C)CC3)nc12 (configuration not stated) | ? | 1% | ? | -27 | 2%
Cc1ccc(N(CN2C(=O)C3CC=CCC3C2=O)C(=O)c2ccco2)cc1Cl (configuration not stated) | -12% | 0% | -11% | -6 | -6%
Clc1ccc(CN2CCCCCCC2)cc1 | -25% | 18% | -18% | -20 | 8%
O=C(O)COc1ccccc1/C=C1\SC(=Nc2ccc(F)cc2)N(c2ccc(F)cc2)C1=O | 5% | -22% | -5% | 1 | -21%
Oc1c(C(c2ccc(Cl)cc2)N2CCCC2)cc(Cl)c2cccnc12 (configuration not stated) | 5.2µM* | ? | 4.1µM* | 104 | ?
CCCS(=O)(=O)NC(=O)C1(C)CCN(C(=O)c2cc(C(C)(C)C)nn2C)C1 (configuration not stated) | -7% | 25% | 3% | -53* | 19%
SMILES | DT40 TDP1 no CPT | HT1080-NT tox | TDP1 cell CPT | IL-1B inflam inh | HT1080 IDH1KD tx
COc1ccc(S(=O)(=O)c2c(Nc3ccccc3F)sc(C(=O)c3cccc(OC)c3)c2N)cc1 | 6.5µM* | . | 5.2µM* | . | .
CCCCOC(=O)/C=C/c1ccc(OC(=O)OC)c(OC(=O)OC)c1 | 9.2µM* | -27% | 7.3µM* | 12 | ?
NS(=O)(=O)c1ccc(NC(=S)N2CCC(Cc3ccccc3)CC2)cc1 | ? | -10% | 11% | -62* | -1%
Cc1cc(C(=O)C[N+]2(C)CCOCC2)c(C)n1-c1ccc(Br)cc1 | ? | 7% | ? | -69* | 0%
O=C(CCSc1ccc(Cl)cc1)c1cccs1 | 2.3µM* | ? | 1.8µM* | -106* | ?
CC1(C)CC(NC(=O)CCc2nnc(CCCCc3ccccc3)o2)CCO1 (configuration not stated) | -5% | 8% | 0% | 28 | 0%
Cc1ccc(S(=O)(=O)N2CCCCC2)cc1NC(=O)CN1CCCC1c1cccs1 (configuration not stated) | -24% | 0% | -25% | 24 | -1%
CC1CN(c2ccc(NS(=O)(=O)c3ccccc3)cc2C(=O)O)CC(C)O1 (configuration not stated) | 5% | 6% | 23% | 26 | 6%
CN(CC(=O)Nc1ccc(F)cc1)C(=O)CN1C(=O)c2cccc([N+](=O)[O-])c2C1=O | 6% | 5% | 8% | -6 | 17%
O=Cc1ccnc(-c2ccc(OC(=O)c3ccco3)cc2)n1 | 5.8µM* | 4% | 5.2µM* | -86* | -14%
COc1ccc(-c2oc3cc(O)c(OC)c(O)c3c(=O)c2OC)cc1 | 13µM* | ? | 10µM* | 48 | 21µM*
S=c1[nH]nc(CN2CCCC2)n1Cc1ccccc1 | 0% | 0% | -6% | 3 | 2%
Cc1cc(Nc2cccc(C)c2C)n2nc(C)nc2n1 | -21% | 11% | 1% | 1 | 0%
Cc1ccc(Oc2ccccc2NC(=O)CSCC(=O)Nc2cc(C)on2)cc1 | 10µM* | ? | 8.2µM* | 7 | ?
COc1ccccc1NC(=O)c1ccc(Cl)c(S(=O)(=O)N2CCCCC2)c1 | ? | 0% | ? | 4 | -3%
CCN(CC)S(=O)(=O)c1cc(NS(=O)(=O)c2cccs2)ccc1C | 5.8µM* | 6% | -23% | 14 | 0%
COc1ccc(F)c(CN(C)CC2CCCN(CCc3ccc(F)cc3)C2)c1 (configuration not stated) | 16µM* | ? | ? | -58* | ?
Cc1cccc(NC(=S)N/N=C/c2c[nH]c3ccccc23)c1 | 2.6µM* | 23µM* | 2.6µM* | -23 | 16µM*
Cn1c(=O)cc(SCC(=O)N2CCN(C3CCCCC3)CC2)c2ccccc21 | ? | 2% | ? | -60* | -6%
CC(=O)N1CCc2cc(S(=O)(=O)Nc3cccc(C(F)(F)F)c3)ccc21 | 21µM* | -6% | 18µM* | -4 | ?
O=C(CSc1nnnn1C1CCCCC1)N1c2ccccc2Sc2ccccc21 | 21µM* | 0% | ? | 0 | -7%
COc1cccc([C@@H]2Nc3ccc(C(=O)O)cc3[C@@H]3C=CC[C@@H]32)c1OC | 0% | . | 1% | . | .
